Measured values published in ChEMBL document CHEMBL1961873, “Compounds: GSK PKIS; Assays: Nanosyn kinase panel” (2012).

Legend:
[1] = target: Casein kinase I isoform gamma-2 (Homo sapiens) (UniProt P78368); conditions: at 1 µM
[2] = target: Casein kinase I isoform gamma-3 (Homo sapiens) (UniProt Q9Y6M4); conditions: at 0.1 µM
[3] = target: Casein kinase I isoform gamma-3 (Homo sapiens) (UniProt Q9Y6M4); conditions: at 1 µM
[4] = target: Cyclin-dependent kinase 1 (Homo sapiens) (UniProt P06493); conditions: at 0.1 µM
[5] = target: Cyclin-dependent kinase 1 (Homo sapiens) (UniProt P06493); conditions: at 1 µM
[6] = target: Cyclin-dependent kinase 2 (Homo sapiens) (UniProt P24941); conditions: at 0.1 µM
[7] = target: Cyclin-dependent kinase 2 (Homo sapiens) (UniProt P24941); conditions: at 1 µM
[8] = target: Cyclin-dependent kinase 2 (Homo sapiens) (UniProt P24941); conditions: at 0.1 µM; remark: listed apart in the source
[9] = target: Cyclin-dependent kinase 2 (Homo sapiens) (UniProt P24941); conditions: at 1 µM; remark: listed apart in the source
[10] = target: T1, CDK3/Cyclin E (Homo sapiens) (UniProt P24864+Q00526); conditions: at 0.1 µM
[11] = target: T1, CDK3/Cyclin E (Homo sapiens); conditions: at 1 µM
[12] = target: Cyclin-dependent kinase 4 (Homo sapiens) (UniProt P11802); conditions: at 0.1 µM
[13] = target: Cyclin-dependent kinase 4 (Homo sapiens) (UniProt P11802); conditions: at 1 µM
[14] = target: Cyclin-dependent kinase 5 (Homo sapiens) (UniProt Q00535); conditions: at 0.1 µM
[15] = target: Cyclin-dependent kinase 5 (Homo sapiens) (UniProt Q00535); conditions: at 1 µM
[16] = target: Cyclin-dependent kinase 6 (Homo sapiens) (UniProt Q00534); conditions: at 0.1 µM
[17] = target: Cyclin-dependent kinase 6 (Homo sapiens) (UniProt Q00534); conditions: at 1 µM
[18] = target: Dual specificity protein kinase CLK2 (Homo sapiens) (UniProt P49760); conditions: at 0.1 µM
[19] = target: Dual specificity protein kinase CLK2 (Homo sapiens) (UniProt P49760); conditions: at 1 µM
[20] = target: Dual specificity protein kinase CLK3 (Homo sapiens) (UniProt P49761); conditions: at 0.1 µM
Dual specificity protein kinase CLK3 (Homo sapiens), sequence (P49761 whole entry, looked up): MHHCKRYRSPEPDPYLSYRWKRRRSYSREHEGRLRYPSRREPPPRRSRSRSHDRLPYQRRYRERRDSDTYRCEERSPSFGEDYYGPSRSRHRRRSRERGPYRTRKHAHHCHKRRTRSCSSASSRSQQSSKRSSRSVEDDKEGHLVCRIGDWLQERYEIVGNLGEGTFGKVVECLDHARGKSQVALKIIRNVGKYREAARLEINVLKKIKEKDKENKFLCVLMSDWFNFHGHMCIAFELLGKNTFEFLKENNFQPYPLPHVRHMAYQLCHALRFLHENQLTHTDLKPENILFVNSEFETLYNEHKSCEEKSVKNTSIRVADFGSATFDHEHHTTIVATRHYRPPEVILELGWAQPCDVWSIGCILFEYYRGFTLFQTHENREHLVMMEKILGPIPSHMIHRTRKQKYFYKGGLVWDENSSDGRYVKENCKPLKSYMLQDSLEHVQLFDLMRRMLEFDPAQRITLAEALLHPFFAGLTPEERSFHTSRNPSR

Casein kinase I isoform gamma-2 (Homo sapiens), sequence (P78368 whole entry, looked up, canonical isoform): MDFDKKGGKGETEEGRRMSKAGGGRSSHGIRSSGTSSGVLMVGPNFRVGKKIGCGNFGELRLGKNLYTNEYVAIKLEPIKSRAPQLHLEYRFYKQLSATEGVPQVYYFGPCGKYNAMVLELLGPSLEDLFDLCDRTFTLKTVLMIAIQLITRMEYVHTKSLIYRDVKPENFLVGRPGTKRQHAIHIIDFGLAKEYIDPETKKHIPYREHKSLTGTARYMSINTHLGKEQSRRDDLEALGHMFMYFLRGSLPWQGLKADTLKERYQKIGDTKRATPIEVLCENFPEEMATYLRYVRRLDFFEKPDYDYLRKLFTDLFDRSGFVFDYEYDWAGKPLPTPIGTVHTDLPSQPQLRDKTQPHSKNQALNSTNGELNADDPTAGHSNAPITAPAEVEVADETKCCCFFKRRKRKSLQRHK
Cyclin-dependent kinase 1 (Homo sapiens), sequence (P06493 whole entry, looked up): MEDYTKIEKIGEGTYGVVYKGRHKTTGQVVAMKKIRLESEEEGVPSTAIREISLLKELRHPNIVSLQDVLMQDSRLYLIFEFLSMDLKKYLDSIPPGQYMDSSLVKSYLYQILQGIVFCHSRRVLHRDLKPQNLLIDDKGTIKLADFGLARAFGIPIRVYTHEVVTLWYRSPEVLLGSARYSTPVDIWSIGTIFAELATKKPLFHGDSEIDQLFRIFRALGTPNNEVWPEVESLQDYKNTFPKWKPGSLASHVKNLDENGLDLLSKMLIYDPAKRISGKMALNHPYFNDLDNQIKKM
T1 sequence (P24864 whole entry, looked up): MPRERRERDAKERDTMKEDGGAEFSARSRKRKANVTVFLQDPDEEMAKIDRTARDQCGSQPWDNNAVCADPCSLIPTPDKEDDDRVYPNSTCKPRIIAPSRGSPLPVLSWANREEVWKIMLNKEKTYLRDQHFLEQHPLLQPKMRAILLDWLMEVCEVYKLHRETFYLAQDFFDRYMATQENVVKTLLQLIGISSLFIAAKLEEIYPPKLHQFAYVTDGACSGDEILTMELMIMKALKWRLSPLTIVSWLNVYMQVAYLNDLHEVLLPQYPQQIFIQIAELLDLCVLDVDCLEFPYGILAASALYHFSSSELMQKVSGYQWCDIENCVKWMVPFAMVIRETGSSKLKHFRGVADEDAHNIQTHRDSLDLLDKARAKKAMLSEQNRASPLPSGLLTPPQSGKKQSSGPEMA
T1 sequence (Q00526 whole entry, looked up): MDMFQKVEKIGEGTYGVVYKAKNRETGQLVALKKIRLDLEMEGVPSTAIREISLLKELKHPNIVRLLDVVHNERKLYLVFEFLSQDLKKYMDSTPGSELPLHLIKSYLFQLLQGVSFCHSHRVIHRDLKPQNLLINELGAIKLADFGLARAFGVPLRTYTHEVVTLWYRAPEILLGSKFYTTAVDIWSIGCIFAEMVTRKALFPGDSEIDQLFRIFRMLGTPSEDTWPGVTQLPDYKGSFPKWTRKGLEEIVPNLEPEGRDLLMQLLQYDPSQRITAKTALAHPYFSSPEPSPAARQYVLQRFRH
Cyclin-dependent kinase 4 (Homo sapiens), sequence (P11802 whole entry): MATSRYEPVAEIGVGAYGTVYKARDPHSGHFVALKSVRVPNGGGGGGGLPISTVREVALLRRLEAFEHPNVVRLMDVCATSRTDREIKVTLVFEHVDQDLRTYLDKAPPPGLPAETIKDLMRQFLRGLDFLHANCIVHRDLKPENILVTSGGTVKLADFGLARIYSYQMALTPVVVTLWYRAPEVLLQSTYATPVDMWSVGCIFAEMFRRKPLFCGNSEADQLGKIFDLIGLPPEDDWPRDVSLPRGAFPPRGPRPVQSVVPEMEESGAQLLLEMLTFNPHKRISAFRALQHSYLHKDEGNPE
Cyclin-dependent kinase 6 (Homo sapiens), sequence (Q00534 whole entry): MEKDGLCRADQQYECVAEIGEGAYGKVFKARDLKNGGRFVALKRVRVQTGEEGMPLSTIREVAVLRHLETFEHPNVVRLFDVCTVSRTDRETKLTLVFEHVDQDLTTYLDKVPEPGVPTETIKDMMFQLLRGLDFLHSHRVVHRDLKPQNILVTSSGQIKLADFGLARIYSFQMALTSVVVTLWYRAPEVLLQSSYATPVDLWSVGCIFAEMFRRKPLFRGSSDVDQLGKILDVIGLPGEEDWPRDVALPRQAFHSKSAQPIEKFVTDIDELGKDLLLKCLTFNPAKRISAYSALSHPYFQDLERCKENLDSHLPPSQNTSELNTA
Casein kinase I isoform gamma-3 (Homo sapiens), sequence (Q9Y6M4 whole entry, looked up, canonical isoform): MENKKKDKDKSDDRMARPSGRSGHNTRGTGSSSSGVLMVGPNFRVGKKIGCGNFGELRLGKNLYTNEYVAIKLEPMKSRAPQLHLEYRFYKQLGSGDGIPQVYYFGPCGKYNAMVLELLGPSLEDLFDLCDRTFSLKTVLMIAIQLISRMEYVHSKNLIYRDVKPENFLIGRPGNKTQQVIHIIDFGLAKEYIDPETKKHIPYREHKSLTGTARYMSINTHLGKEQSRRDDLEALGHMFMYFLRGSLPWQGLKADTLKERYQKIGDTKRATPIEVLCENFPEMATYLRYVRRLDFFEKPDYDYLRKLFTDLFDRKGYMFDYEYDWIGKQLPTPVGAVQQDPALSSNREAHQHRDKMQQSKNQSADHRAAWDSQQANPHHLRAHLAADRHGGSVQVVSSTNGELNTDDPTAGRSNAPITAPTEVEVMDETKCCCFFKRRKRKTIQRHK
Dual specificity protein kinase CLK2 (Homo sapiens), sequence (P49760 whole entry, looked up): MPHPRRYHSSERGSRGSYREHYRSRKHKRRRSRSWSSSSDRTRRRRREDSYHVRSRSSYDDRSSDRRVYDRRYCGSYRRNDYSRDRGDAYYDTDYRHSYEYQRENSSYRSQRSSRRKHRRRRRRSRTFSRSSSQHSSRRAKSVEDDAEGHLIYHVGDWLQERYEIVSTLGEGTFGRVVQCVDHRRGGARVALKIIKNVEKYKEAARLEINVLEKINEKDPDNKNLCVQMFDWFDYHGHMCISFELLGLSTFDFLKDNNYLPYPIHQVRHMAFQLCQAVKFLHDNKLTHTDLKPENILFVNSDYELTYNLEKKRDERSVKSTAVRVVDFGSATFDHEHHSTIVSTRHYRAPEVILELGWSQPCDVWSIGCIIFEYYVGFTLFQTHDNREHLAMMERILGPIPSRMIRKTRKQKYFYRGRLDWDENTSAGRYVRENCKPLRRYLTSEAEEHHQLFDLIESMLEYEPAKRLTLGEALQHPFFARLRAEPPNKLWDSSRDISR
Cyclin-dependent kinase 5 (Homo sapiens), sequence (Q00535 whole entry, looked up): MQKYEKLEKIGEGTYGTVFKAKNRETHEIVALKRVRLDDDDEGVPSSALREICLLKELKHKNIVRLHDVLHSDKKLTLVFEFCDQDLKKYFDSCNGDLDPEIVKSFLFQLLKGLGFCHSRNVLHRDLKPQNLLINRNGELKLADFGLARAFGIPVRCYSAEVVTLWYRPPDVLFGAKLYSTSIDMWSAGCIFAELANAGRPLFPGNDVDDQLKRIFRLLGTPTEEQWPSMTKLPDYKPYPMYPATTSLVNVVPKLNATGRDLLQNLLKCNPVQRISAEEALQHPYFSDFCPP

| Structure (SMILES) | inhibition [1] | inhibition [2] | inhibition [3] | inhibition [4] | inhibition [5] | inhibition [6] | inhibition [7] | inhibition [8] | inhibition [9] | inhibition [10] | inhibition [11] | inhibition [12] | inhibition [13] | inhibition [14] | inhibition [15] | inhibition [16] | inhibition [17] | inhibition [18] | inhibition [19] | inhibition [20] |
| --- | --- | --- | --- | --- | --- | --- | --- | --- | --- | --- | --- | --- | --- | --- | --- | --- | --- | --- | --- | --- |
| CCN(CC)S(=O)(=O)c1ccc(OC)c(Nc2ncc(-c3ccccc3)o2)c1 | -0.29% | -0.78% | 1.34% | 0.99% | 5.32% | 2.02% | 5.22% | 3.09% | 3.61% | 1.42% | -0.01% | 1.62% | 2.74% | 0.99% | 2.21% | 5.19% | 2.95% | 4.15% | 40.3% | 0.64% |
| CC(C)COC(=O)c1ccc2c(c1)/C(=C/Nc1ccc(S(N)(=O)=O)cc1)C(=O)N2 | 14.2% | -3.31% | 20.6% | 36.9% | 75.5% | 82% | 86.6% | 66.2% | 82.7% | 43.8% | 90.8% | 24.7% | 66.7% | 49.8% | 79.6% | 21.5% | 68.6% | 19.2% | 72.2% | -0.32% |
| CS(=O)(=O)CCNCc1ccc(-c2ccc3ncnc(Nc4ccc(OCc5ccccc5)c(C(F)(F)F)c4)c3c2)o1 | 4.2% | 3.19% | 2.56% | 0.28% | 1.7% | 6.22% | 8.37% | 2.59% | 4.6% | 0.51% | -3.61% | 2.38% | 3.96% | 0.23% | 1.58% | -1.88% | -4.19% | 0.79% | -2.13% | 0.57% |
| COc1cc(N2CCN(C(C)C)CC2)ccc1Nc1nc(Nc2ccc(F)cc2C(N)=O)c2cc[nH]c2n1 | 40.8% | 14.7% | 59% | 1.39% | 1.85% | 2.71% | 0.03% | 0.79% | 0.42% | -2.54% | 0.34% | 1.59% | 5.82% | 0.74% | 0.58% | -2.83% | 2.77% | 37.3% | 88.4% | 1.64% |
| CC(C)(CO)CNC(=O)c1ccc2c(c1)/C(=N/Nc1ccc(S(N)(=O)=O)cc1)C(=O)N2 | 3.6% | 1.31% | 8.37% | 37.2% | 74.8% | 87.3% | 93.6% | 68.4% | 81.2% | 48.5% | 88.5% | 13.6% | 54.6% | 40.6% | 75.1% | 9.84% | 59.1% | 11.8% | 61.9% | -0.48% |
| CS(=O)(=O)CCNCc1coc(-c2ccc3ncnc(Nc4ccc(OCc5ccccc5)cc4)c3c2)c1 | 1.86% | 1.74% | 1.31% | 2.51% | 1.71% | 2.91% | 2.02% | 1.53% | 3.24% | -3.62% | -1.98% | 1.27% | 3.49% | 0.65% | 2.1% | 0.39% | 3.6% | 3.24% | 1.86% | -0.2% |
| Fc1ccc(-c2nn3ncccc3c2-c2ccnc(Nc3ccc4c(c3)OCCO4)n2)cc1 | 61.6% | 23.9% | 76.1% | 0.14% | 0.65% | 1.25% | 3.7% | 2.71% | 2.76% | 3.59% | -2.65% | 1.89% | 1.86% | 0.45% | 0.21% | -2.15% | 2.72% | 1.15% | 1.21% | 1.15% |
| CCc1nn2ncccc2c1-c1ccnc(NC2CC2)n1 | 2.18% | 1.24% | 0.68% | 2.52% | 6.8% | 3.24% | 10.4% | 2.25% | 9.7% | -0.69% | 2.56% | 5.47% | 17.6% | 0.79% | 6.84% | 0.16% | 10.1% | 0.1% | 3.21% | 0.31% |
| N#Cc1c(NC(=O)c2ccc(F)cc2)sc2c1CCCC2 | 0.5% | 0.26% | -1.32% | -0.03% | -0.31% | 0.4% | -1.07% | 0.42% | 1.03% | 0.87% | -1.72% | 0.38% | 1.59% | 0.42% | 0.28% | -1.23% | -0.13% | -1% | 1.4% | 0.44% |
| O=C(Nc1n[nH]c2cc(-c3ccc(F)cc3)ccc12)C1CC1 | 3.16% | 1.93% | 3.02% | 0.08% | 4.52% | -0.94% | 5.81% | 2.56% | 6.81% | 2.18% | 2.42% | 2.64% | 6.92% | 0.56% | 3.03% | -1.47% | 24.6% | 0.75% | 0.48% | 1.11% |
| Cc1cccc(Nc2ncc(-c3ccccc3)o2)c1 | 3.38% | 2.18% | 2.99% | 3.39% | 5.05% | 4.32% | 8.62% | 1.61% | 9.01% | -0.22% | 4.71% | 1.95% | 5.69% | 1.51% | 7.89% | -1.21% | 11.3% | 1.65% | 4.78% | 1.1% |
| COc1cccc(-c2c[nH]c3c(N/N=C/c4ccncc4)ncnc23)c1 | 4.26% | 1.09% | 4.42% | 42% | 74.2% | 30.4% | 73.7% | 9.46% | 45.5% | 6.61% | 51.3% | 10.5% | 45.7% | 38.8% | 73.1% | 12.2% | 51.4% | 2.83% | 20.4% | 2.11% |
| COC(=O)Nc1nc2ccc(Oc3ccc(NC(=O)Nc4cccc(Cl)c4)cc3)cc2[nH]1 | 1.64% | 0.53% | 1.25% | -0.02% | 0% | -0.3% | -1.22% | 1.4% | 0.48% | 1.02% | -0.43% | 0.18% | 0.01% | 0.3% | -0.49% | -0.37% | 3.51% | -1.9% | -1.67% | 0.01% |
| CCOc1ccc2c(-c3ccnc(Nc4cccc(C(F)(F)F)c4)n3)cnn2n1 | 3.07% | 1.18% | 1.86% | 0.34% | 6.63% | 1.78% | 8.89% | 3.35% | 14.1% | 2.12% | 1.6% | 1.35% | 2.43% | 0.66% | 3.67% | -0.78% | 1.85% | 24.2% | 94.3% | 0.68% |
